Results from the supplement of paper PMC10849652.
About 7,900 targets were measured; listed, in parts, are those with a hit and a random draw of the rest. About 0.6% of all pairs of compound and target were hits. A number with no mark means an inactive call.

Legend:
Experiment in all cases: log2 fold change, soluble protein after heating vs DMSO (PISA); higher = thermal stabilisation; K562 cells, 10 uM, 30 min; active = over 0.2 and 3.5 SD of the protein, either way, in both replicates (recomputed)
saracatinib = compound: CN1CCN(CCOc2cc(OC3CCOCC3)c3c(Nc4c(Cl)ccc5c4OCO5)ncnc3c2)CC1 [saracatinib]
Procedure, shortened: (§1)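 K562 cells at 2×10^6 cells/mL were treated for 30 min with 10 μM compound, and aliquots were heated for 3 min over 48°C-58°C before pooling. Extraction used PBS with 0.5% NP-40 at 4°C, and soluble protein was the supernatant after 21,000xg for 90 min, measured by TMTpro 16plex LC-MS/MS with channel sums equalised. Thermal stability values, relative to control samples and from duplicates, are log2 fold changes.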

sotrastaurin = compound: CN1CCN(c2nc(C3=C(c4c[nH]c5ccccc45)C(=O)NC3=O)c3ccccc3n2)CC1 [sotrastaurin]
Procedure, shortened: as §1

alvocidib = compound: CN1CC[C@H](c2c(O)cc(O)c3c(=O)cc(-c4ccccc4Cl)oc23)[C@H](O)C1 [alvocidib]
Procedure, shortened: as §1

Tubastatin A = compound: CN1CCc2c(c3ccccc3n2Cc2ccc(C(=O)NO)cc2)C1 [Tubastatin A]
Procedure, shortened: as §1

[1] = compound: CNC(=O)C1=CC=CC=C1NC2=NC(=NC=C2Cl)NC3=C(C=C(C=C3)N4CCOCC4)OC
Procedure, shortened: as §1

defactinib = compound: CNC(=O)c1ccc(Nc2ncc(C(F)(F)F)c(NCc3nccnc3N(C)S(C)(=O)=O)n2)cc1 [defactinib]
Procedure, shortened: as §1

rucaparib = compound: CNCc1ccc(-c2[nH]c3cc(F)cc4c3c2CCNC4=O)cc1 [rucaparib]
Procedure, shortened: as §1

[2] = compound: CNc1nc(-c2ccc3c(N)n[nH]c3c2)cc(N2C[C@@H](C(=O)NC3CCCCC3)CC[C@H]2C)n1
Procedure, shortened: as §1

encorafenib = compound: COC(=O)N[C@@H](C)CNc1nccc(-c2cn(C(C)C)nc2-c2cc(Cl)cc(NS(C)(=O)=O)c2F)n1 [encorafenib]
Procedure, shortened: as §1

[3] = compound: COC(=O)[C@H](CCSC)NC(=O)C1=C(C=C(C=C1)NC[C@H](CS)N)C2=CC=CC=C2
Procedure, shortened: as §1

Chain of UniProt P09622 (P09622 whole entry, looked up): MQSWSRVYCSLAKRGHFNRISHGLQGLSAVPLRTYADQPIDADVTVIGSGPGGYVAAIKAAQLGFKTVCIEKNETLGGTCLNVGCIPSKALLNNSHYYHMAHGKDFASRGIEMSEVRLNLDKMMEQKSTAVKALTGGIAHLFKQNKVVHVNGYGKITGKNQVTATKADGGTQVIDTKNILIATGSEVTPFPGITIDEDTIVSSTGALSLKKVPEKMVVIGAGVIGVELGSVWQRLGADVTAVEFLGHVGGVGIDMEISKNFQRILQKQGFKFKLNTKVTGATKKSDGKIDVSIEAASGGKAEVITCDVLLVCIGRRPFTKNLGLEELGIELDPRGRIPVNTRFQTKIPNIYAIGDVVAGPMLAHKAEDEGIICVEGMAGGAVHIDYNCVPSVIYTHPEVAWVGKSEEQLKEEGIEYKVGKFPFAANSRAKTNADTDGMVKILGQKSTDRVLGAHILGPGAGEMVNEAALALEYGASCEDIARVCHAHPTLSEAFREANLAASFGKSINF
Chain of UniProt Q16531 (Q16531 whole entry, looked up): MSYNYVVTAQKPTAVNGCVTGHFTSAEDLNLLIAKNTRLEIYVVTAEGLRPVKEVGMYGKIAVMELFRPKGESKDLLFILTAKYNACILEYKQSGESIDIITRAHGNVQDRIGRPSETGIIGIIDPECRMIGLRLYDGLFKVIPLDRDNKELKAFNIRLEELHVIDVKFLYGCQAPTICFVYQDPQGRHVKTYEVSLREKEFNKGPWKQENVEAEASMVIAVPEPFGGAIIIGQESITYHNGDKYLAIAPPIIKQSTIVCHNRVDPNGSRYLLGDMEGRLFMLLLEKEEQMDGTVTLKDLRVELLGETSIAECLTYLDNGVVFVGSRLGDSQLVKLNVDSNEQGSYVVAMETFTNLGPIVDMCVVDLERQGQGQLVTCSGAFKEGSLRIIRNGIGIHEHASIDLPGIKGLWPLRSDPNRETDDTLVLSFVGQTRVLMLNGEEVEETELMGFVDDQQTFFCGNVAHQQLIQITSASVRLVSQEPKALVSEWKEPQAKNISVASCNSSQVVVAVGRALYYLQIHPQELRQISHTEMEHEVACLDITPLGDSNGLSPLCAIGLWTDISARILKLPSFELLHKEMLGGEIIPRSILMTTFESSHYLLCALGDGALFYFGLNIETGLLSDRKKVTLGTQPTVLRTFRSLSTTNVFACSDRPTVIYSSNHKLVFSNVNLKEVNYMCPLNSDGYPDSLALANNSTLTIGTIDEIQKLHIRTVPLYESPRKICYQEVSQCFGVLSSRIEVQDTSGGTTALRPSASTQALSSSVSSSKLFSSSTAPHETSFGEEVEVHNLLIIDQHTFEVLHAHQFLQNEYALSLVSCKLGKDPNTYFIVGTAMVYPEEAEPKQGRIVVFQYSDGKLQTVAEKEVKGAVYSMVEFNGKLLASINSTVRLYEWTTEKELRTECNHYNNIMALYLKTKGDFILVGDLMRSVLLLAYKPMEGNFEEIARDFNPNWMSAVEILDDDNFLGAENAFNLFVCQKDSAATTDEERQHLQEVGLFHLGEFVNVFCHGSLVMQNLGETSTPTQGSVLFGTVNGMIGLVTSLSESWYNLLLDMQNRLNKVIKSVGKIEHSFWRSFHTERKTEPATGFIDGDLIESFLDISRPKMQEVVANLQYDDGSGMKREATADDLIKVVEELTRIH
Chain of UniProt Q14203 (Q14203 whole entry, looked up): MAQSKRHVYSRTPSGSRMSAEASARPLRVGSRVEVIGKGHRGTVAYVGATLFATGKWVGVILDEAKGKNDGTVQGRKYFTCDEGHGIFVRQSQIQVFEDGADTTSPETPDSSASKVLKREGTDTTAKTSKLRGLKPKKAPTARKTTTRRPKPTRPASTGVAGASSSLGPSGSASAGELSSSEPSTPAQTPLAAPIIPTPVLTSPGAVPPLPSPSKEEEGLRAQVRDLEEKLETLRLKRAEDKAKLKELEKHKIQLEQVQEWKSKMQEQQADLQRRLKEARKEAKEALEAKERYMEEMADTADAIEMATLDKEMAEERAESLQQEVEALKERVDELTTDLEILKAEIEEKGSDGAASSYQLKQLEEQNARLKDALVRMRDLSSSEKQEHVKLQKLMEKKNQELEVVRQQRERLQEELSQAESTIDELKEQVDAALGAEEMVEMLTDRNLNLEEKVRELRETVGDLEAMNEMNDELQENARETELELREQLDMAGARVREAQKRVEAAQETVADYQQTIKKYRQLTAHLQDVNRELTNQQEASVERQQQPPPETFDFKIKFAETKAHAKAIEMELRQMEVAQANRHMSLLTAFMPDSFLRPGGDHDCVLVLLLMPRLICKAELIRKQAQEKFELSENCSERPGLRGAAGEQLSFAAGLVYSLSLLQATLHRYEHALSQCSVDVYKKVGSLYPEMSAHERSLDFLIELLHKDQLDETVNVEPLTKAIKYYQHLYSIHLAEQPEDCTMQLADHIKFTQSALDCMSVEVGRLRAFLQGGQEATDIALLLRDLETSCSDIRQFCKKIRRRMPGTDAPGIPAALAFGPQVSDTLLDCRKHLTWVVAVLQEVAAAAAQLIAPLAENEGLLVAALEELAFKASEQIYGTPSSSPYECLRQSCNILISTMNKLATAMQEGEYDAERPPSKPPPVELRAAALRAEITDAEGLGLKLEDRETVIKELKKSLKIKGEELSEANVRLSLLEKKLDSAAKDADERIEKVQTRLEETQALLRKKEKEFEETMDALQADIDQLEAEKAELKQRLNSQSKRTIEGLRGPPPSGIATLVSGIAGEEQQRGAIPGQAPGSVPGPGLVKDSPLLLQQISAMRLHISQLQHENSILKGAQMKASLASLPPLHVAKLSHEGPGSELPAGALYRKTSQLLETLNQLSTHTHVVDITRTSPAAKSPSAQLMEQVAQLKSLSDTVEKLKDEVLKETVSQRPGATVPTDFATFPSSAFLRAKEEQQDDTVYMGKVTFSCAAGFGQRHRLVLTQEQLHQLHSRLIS
Chain of UniProt P10619 (P10619 whole entry, looked up): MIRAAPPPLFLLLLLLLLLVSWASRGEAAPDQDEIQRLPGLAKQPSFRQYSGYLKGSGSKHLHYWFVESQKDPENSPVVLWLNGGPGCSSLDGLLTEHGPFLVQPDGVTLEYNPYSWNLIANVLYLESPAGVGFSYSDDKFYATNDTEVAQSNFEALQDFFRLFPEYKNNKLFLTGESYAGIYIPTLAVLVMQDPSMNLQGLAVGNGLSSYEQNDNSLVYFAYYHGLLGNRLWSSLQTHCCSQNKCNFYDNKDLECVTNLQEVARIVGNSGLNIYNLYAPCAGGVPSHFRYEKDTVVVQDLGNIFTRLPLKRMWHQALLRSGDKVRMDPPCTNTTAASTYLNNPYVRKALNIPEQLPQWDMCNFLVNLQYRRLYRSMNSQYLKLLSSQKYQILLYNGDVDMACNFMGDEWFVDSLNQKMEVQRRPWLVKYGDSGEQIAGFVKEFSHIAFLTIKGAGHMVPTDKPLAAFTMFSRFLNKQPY
Chain of UniProt P25685 (P25685 whole entry, looked up): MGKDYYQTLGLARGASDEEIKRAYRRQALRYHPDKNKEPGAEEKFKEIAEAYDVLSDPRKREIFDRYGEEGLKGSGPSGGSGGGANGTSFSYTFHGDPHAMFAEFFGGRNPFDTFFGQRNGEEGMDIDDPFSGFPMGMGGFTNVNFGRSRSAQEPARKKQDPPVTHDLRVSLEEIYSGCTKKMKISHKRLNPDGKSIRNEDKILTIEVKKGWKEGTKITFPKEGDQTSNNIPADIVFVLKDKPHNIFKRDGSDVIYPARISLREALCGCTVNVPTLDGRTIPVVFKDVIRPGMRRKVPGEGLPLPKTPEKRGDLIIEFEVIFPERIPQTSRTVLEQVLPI
Chain of UniProt Q96DF8 (Q96DF8 whole entry, looked up): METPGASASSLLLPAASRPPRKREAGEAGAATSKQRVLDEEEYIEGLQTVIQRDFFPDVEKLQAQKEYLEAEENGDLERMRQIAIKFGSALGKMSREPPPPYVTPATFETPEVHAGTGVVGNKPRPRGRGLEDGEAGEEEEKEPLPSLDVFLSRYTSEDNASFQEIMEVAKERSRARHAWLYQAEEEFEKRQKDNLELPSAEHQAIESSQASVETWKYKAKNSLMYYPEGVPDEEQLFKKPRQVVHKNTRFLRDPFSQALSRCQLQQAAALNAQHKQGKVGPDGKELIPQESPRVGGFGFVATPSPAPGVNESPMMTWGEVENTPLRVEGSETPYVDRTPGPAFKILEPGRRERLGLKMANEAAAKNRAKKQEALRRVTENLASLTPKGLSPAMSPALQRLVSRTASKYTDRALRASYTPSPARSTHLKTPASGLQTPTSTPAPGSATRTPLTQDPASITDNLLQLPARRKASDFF
Chain of UniProt Q5W0V3 (Q5W0V3 whole entry, looked up): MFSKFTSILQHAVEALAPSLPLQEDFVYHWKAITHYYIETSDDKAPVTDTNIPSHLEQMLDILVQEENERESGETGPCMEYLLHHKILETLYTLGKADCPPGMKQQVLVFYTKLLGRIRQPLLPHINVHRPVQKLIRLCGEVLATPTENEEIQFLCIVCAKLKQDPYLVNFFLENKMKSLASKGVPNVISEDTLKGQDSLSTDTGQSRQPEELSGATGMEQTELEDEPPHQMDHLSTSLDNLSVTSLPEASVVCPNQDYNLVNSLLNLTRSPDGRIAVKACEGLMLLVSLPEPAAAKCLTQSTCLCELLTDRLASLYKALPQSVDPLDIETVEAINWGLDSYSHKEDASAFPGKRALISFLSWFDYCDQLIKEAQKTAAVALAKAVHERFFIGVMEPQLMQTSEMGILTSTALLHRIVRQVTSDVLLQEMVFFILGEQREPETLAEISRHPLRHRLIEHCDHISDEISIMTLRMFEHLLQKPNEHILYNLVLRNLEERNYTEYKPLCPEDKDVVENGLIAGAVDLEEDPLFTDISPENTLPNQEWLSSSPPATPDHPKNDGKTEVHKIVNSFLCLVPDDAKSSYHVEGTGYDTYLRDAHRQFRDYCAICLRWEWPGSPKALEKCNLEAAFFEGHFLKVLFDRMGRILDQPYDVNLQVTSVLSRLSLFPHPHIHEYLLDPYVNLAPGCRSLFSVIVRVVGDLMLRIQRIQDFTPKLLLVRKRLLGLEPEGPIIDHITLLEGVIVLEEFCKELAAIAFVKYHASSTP

| Target | log2 fold change (saracatinib) | log2 fold change (sotrastaurin) | log2 fold change (alvocidib) | log2 fold change (Tubastatin A) | log2 fold change [1] | log2 fold change (defactinib) | log2 fold change (rucaparib) | log2 fold change [2] | log2 fold change (encorafenib) | log2 fold change [3] |
| --- | --- | --- | --- | --- | --- | --- | --- | --- | --- | --- |
| EXOC2 (UniProt Q96KP1) | -0.058 | -0.214 | -0.01 | 0.044 | 0.064 | -0.096 | 0.136 | -0.004 | 0.126 | -0.085 |
| DLD (UniProt P09622) | 0.055 | 0.015 | 0.026 | -0.029 | 0.008 | 0.01 | -0.041 | -0.023 | -0.011 | 0.047 |
| DNAJB1 (UniProt P25685) | -0.003 | -0.03 | -0.094 | -0.001 | -0.011 | -0.05 | -0.025 | -0.033 | -0.009 | -0.017 |
| EIF4G3 isoform 3 (UniProt O43432) | -0.076 | -0.038 | -0.018 | -0.016 | -0.019 | 0.04 | 0.519 | -0.056 | 0.031 | -0.025 |
| EEF1B2 (UniProt P24534) | -0.091 | -0.061 | -0.009 | 0.017 | 0.06 | -0.064 | 0.041 | -0.013 | 0.07 | -0.046 |
| DNAH5 (UniProt Q8TE73) | 0.058 | 0.017 | 0.044 | 0.058 | -0.057 | 0.015 | -0.071 | -0.099 | -0.006 | -0.072 |
| DHX36 (UniProt Q9H2U1) | -0.014 | 0.021 | 0.122 | 0.048 | -0.041 | 0.171 | 0.187 | 0.03 | 0.095 | 0.011 |
| DSN1 (UniProt Q9H410) | 0.032 | -0.042 | -0.164 | 0.082 | -0.031 | -0.146 | 0.076 | 0.016 | 0.02 | 0.029 |
| DDOST (UniProt P39656) | -0.015 | -0.03 | 0.013 | 0.021 | 0.008 | 0.042 | -0.029 | -0.005 | 0.059 | -0.002 |
| DHFR (UniProt P00374) | -0.193 | 1.66 (active) | 0.215 | 1.77 (active) | -0.115 | -0.109 | 0.39 | 0.036 | 0.109 | -0.059 |
| CTSA (UniProt P10619) | 0.056 | 0.089 | 0.04 | -0.015 | 0.06 | 0.022 | -0.041 | 0.002 | 0.057 | 0.065 |
| ESS2 (UniProt Q96DF8) | 0.041 | -0.025 | 0.113 | -0.055 | -0.038 | 0 | -0.013 | -0.142 | -0.012 | 0.01 |
| DCTN1 isoform 4 (UniProt Q14203) | -0.126 | -0.159 | -0.083 | 0.079 | -0.056 | -0.037 | 0.227 | 0.074 | 0.083 | -0.068 |
| DNAH10 (UniProt Q8IVF4) | -0.067 | -0.06 | 0.028 | 0.191 | -0.157 | 0.004 | -0.044 | 0.062 | -0.06 | -0.013 |
| DCAF13 (UniProt Q9NV06) | -0.027 | 0.001 | 0.214 | 0.094 | 0.074 | 0.165 | 0.19 | 0.045 | 0.07 | 0.029 |
| DNAJC24 (UniProt Q6P3W2) | 0.185 | -0.081 | -0.038 | -0.094 | -0.033 | 0.116 | 0.059 | -0.351 (active) | 0.038 | 0.099 |
| ELOVL1 (UniProt Q9BW60) | 0.015 | 0.037 | -0.011 | -0.015 | -0.223 | -0.029 | 0.05 | 0.017 | -0.011 | 0 |
| DUS3L (UniProt Q96G46) | 0.02 | -0.155 | -0.037 | -0.028 | 0.022 | -0.148 | 0.204 | -0.033 | 0.016 | 0.003 |
| EIF4A1 (UniProt P60842) | -0.029 | -0.138 | -0.088 | 0.049 | -0.03 | -0.116 | 0 | 0.012 | 0.071 | -0.05 |
| DHCR7 (UniProt Q9UBM7) | 0.412 | -0.033 | -0.042 | 0.087 | -0.181 | -0.01 | 0.143 | 0.087 | 0.084 | -0.048 |
| CUEDC2 (UniProt Q9H467) | -0.003 | -0.045 | -0.089 | 0.197 | -0.036 | -0.067 | -0.033 | -0.338 (active) | 0.071 | 0.016 |
| EXOC6 (UniProt Q8TAG9) | -0.02 | -0.153 | -0.151 | 0.042 | 0.075 | -0.061 | 0.025 | -0.015 | 0.013 | 0.009 |
| DHRS3 (UniProt O75911) | -0.022 | -0.008 | 0.001 | -0.042 | 0.044 | 0.077 | -0.04 | -0.016 | 0.004 | 0.027 |
| FAM160B1 (UniProt Q5W0V3) | -0.003 | -0.071 | -0.138 | 0 | -0.011 | -0.01 | -0.036 | -0.007 | -0.015 | 0.072 |
| DDX27 (UniProt Q96GQ7) | -0.104 | -0.088 | 0.209 | 0.09 | -0.035 | 0.651 | 0.255 | -0.017 | 0.124 | 0.057 |
| EXOC5 (UniProt O00471) | -0.043 | -0.209 | -0.008 | 0.015 | 0.042 | -0.064 | 0.091 | -0.06 | 0.083 | -0.071 |
| CTSV (UniProt O60911) | -0.049 | 0.195 | 0.012 | 0.016 | 0.048 | 0.011 | -0.056 | 0.062 | 0 | 0.02 |
| FAM177A1 isoform 2 (UniProt Q8N128) | 0.092 | -0.021 | -0.011 | 0.045 | -0.094 | -0.054 | 0.001 | -0.042 | -0.029 | -0.065 |
| EEF1G isoform 2 (UniProt P26641) | -0.012 | -0.041 | -0.044 | -0.008 | 0.075 | -0.051 | 0.045 | 0.02 | 0.076 | -0.047 |
| DDB1 (UniProt Q16531) | 0.04 | 0.04 | 0.004 | -0.025 | 0.001 | 0.002 | -0.033 | -0.035 | 0.003 | 0 |
